# From PubChem
# eIF4E 4G PPI – eIF4E/eIF4G interaction inhibition in translation initiation; P63073+Q04637; TR-FRET eIF4E-eIF4GI(517-606) binding, 2 h; inhibition, % at 21.7 µM; hit rate 0.37% among 220,000;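 active = inhibition above about 30%, limit read from the data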;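 also: 0% = full FRET control wells and 100% = background wells lacking eIF4GI fragment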
# PABP FP inh – PABP-poly(A) binding inhibition; hit rate 1% among 290,000; AID 2014; calls only at 35 µM; P11940; PABP-poly(A) RNA binding, fluorescence polarization;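 also: calls also rest on retests at 20 µM and on dose response follow-up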
# eIF4H FP inh – inhibitors of RNA binding by human eIF4H; hit rate 0.94% among 290,000; eIF4H fluorescence polarization binding assay; inhibition, % at 35 µM;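 also: calls also rest on retests at 20 µM and on dose response follow-up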
# PABP1 MLLE inh – inhibitors of microRNA-mediated deadenylation, human PABP1 MLLE binding | inhibition, % at 20 µM | AID 588489 | P11940 | GST-MLLE / FITC-PAM2 fluorescence polarization | hit rate 0.36% among 360,000; in the data active = inhibition above about 35%, passing the limit was not always enough;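 also: plate controls were DMSO wells with GST-MLLE for no effect and wells lacking GST-MLLE protein for full effect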
# EBV gp42 inh – inhibitors of Epstein-Barr virus glycoprotein 42; Fluorescence polarization binding assay, mP read-out; AID 1085; Q1HVG2; inhibition, % (tested at 21.74 µM); hit rate 0.42% among 220,000; in the data active = inhibition above about 50%
# Target sequence (Q1HVG2 whole entry, looked up): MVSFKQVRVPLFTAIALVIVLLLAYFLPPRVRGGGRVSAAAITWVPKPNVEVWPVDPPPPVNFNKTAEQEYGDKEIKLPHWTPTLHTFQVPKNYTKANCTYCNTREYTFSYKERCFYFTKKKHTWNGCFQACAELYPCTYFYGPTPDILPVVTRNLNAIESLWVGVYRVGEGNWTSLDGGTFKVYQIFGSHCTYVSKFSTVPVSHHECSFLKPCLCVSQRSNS
# * marks the source's active call; other numbers are inactive results; i = inactive; ? = inconclusive; . = no result given; + = active, no number; [ ] = remark or other dose. Most compounds without a hit are left out; they make up all but 1.7% or so of the library. Unless noted, no rule for the calls is given here.
SMILES,eIF4E 4G PPI,PABP FP inh,eIF4H FP inh,PABP1 MLLE inh,EBV gp42 inh
CCOc1ccccc1NC(=S)NNS(=O)(=O)c1c(C)cc(C)cc1C,0,i,0,41*,-2
CCN(CC)CCCN1C(=O)CSC1c1ccc([N+](=O)[O-])cc1 (configuration not stated),2,i,-14,42*,-39
CCOC(=O)C1=C(O)/C(=C\c2cccs2)N=C1C,0,i,-7,-7,1
O=C(COC(=O)c1ccc2c(c1)OCO2)Nc1nc(-c2ccccc2)cs1,-4,+,2,-2,1
CC(=O)N(C)c1ccc(NC(=S)NCC(C)C)cc1,-3,i,-4,4,-4
O=C1OC(c2cccs2)=N/C1=C\c1ccc(-c2ccccc2Cl)o1,0,i,-12,-98,-2
CC(C)COc1ccc(C(=O)NC(CC(C)C)C(=O)O)cc1 (configuration not stated),2,i,4,18,144*
CC1=NN(c2ccc(Cl)c(C(=O)O)c2)C(=O)C1,8,i,9,12,-15
CCN(CC)S(=O)(=O)c1cccc(NC(=O)COC(=O)c2cc(C)oc2C)c1,4,i,-1,-18,1
Cc1ccc(CNC(=O)c2cc(-c3ccccc3)nn2CC2CC(c3cccc([N+](=O)[O-])c3)=NO2)cc1 (configuration not stated),.,.,.,-12,.
Cc1ccc(SCc2cc(=O)[nH]c(/N=C(\N)Nc3ccc(C)c(C)c3)n2)cc1,49*[fluorescence artefact?],i,-6,-7,1
Cc1ccc(Nc2nc(N)[nH]c(=O)c2N=O)cc1,-2,+,?,20,29
CCOC(=O)Cn1c(=O)oc2cc(S(=O)(=O)NCc3ccccn3)ccc21,1,i,16,-18,-17
COc1ccc(S(N)(=O)=O)cc1C(=O)NNC(=O)C1COc2ccccc2O1 (configuration not stated),.,.,.,4,.
CCN1CCN(CC(=O)N2N=C(c3cccs3)CC2c2ccc(F)cc2)C(=O)C1=O (configuration not stated),3,i,-3,8,-7
CN(CCOC(=O)/C=C/c1ccco1)Cc1ccccc1,14,+,90*,10,-2
Cc1nc2ccc(S(=O)(=O)N3CCCCC3)cc2s1,.,i,-2,3,.
Cc1c(C(O)CN2CCN(Cc3ccc4c(c3)OCO4)CC2)c2ccccc2n1C (configuration not stated),1,+,82*,-4,-11
NC(=O)NOCc1c(F)cccc1Cl,1,+,6,-5,-9
COc1cc(C(=O)NCCc2c[nH]c3ccccc23)ccc1OCc1c(C)noc1C,-2,i,+,-11,-12
O=C(NCc1cccnc1)c1cccc(S(=O)(=O)Nc2cccc(Cl)c2)c1,.,.,.,-10,.
O=C(NCc1ccccc1)C1CCC(=O)N(CCN2CCOCC2)C1 (configuration not stated),.,i,10,4,.
CC(=O)[C@@H]1[C@@H]2C(=O)N(C3CCCCC3)C(=O)[C@@H]2C2c3ccccc3C=CN21 (some centres not stated),1,i,18,.,50
COc1ccc(S(=O)(=O)C(C#N)c2nc3ccccc3nc2N2CCCC(C)C2)cc1 (configuration not stated),-5,i,122,29,32
Cc1cccc(NC(=O)CCc2nnc3ccc(N4CCC(C)CC4)nn23)n1,.,.,.,1,.
SMILES,eIF4E 4G PPI,PABP FP inh,eIF4H FP inh,PABP1 MLLE inh,EBV gp42 inh
COc1ccccc1NC(=O)CCCCCN1C(=O)c2cccc([N+](=O)[O-])c2C1=O,.,i,-18,-4,.
CC1(N2CCCCC2)C(=O)c2ccccc2C1=O,0,+,+,10,-18
CC(C)CNC(=O)C1(C)CCCN1C(=O)C(C)(C)Oc1ccc(Cl)cc1 (configuration not stated),.,.,.,-7,.
COc1ccccc1Nc1nc(N)nc(CN2CCCCC2)n1,2,+,2.7*,-10,8
Cc1cc(/C=C(/C#N)c2nc3ccccc3[nH]2)c(C)n1-c1cc(C(=O)O)cc(C(=O)O)c1,4,i,?,9,129*
O=C(CN1C(=O)/C(=C\c2ccco2)SC1=S)Nc1ccc(O)cc1C(=O)O,.,+,79*,-12,.
O=C1CN(S(=O)(=O)c2cccc(Cl)c2Cl)c2ccccc2N1,.,i,-3,-6,.
O=C1CC2c3ccccc3C1C1C(=O)N(CCc3ccccc3)C(=O)C21 (configuration not stated),1,i,-3,2,-8
Cc1cc(C(=O)NCc2ccc(C(=O)O)o2)c(C)o1,3,+,74,6,-4
CC(O)CNc1cnccn1 (configuration not stated),0,+,63*,10,-11
O=C(O)c1cccc(-c2ccc(/C=N/Nc3ccc([N+](=O)[O-])cc3)o2)c1,4,+,54,-141,-51
CCCC(=O)Nc1nc2ccc(OC)cc2s1,2,i,-4,-4,4
O=C(NCCSc1ccc(Br)cc1)c1ccc2nc[nH]c2c1,.,i,30,-10,.
CCOc1ccc(Cl)cc1-c1cc(C(=O)NC2CCCCC2)[nH]n1,.,.,.,-18,.
